Hit rate of the full screen: of about 44,000 compounds, about 30 (0.07%) were called active. About 1% were inconclusive and are not listed. No stated cut-off is given here; in the data, active means inhibition above about 54% (passing the limit was not always enough); inconclusive means no clear call, values can overlap the other calls. The entries come from a sample that favours actives as a whole.
target: Histone-lysine N-methyltransferase NSD2 (Homo sapiens) (UniProt O96028); assay: NSD2 histone methyltransferase activity blockers – biochemical, plate reader, single point, primary screen (AID 624260); conditions: NSD2-SET H3K36me1 DELFIA fluorescence, at 12.5 µM, active compounds read high;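 further: inhibitors reduce the monomethyl H3K36 fluorescence signal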
Sequence (O96028 whole entry, looked up): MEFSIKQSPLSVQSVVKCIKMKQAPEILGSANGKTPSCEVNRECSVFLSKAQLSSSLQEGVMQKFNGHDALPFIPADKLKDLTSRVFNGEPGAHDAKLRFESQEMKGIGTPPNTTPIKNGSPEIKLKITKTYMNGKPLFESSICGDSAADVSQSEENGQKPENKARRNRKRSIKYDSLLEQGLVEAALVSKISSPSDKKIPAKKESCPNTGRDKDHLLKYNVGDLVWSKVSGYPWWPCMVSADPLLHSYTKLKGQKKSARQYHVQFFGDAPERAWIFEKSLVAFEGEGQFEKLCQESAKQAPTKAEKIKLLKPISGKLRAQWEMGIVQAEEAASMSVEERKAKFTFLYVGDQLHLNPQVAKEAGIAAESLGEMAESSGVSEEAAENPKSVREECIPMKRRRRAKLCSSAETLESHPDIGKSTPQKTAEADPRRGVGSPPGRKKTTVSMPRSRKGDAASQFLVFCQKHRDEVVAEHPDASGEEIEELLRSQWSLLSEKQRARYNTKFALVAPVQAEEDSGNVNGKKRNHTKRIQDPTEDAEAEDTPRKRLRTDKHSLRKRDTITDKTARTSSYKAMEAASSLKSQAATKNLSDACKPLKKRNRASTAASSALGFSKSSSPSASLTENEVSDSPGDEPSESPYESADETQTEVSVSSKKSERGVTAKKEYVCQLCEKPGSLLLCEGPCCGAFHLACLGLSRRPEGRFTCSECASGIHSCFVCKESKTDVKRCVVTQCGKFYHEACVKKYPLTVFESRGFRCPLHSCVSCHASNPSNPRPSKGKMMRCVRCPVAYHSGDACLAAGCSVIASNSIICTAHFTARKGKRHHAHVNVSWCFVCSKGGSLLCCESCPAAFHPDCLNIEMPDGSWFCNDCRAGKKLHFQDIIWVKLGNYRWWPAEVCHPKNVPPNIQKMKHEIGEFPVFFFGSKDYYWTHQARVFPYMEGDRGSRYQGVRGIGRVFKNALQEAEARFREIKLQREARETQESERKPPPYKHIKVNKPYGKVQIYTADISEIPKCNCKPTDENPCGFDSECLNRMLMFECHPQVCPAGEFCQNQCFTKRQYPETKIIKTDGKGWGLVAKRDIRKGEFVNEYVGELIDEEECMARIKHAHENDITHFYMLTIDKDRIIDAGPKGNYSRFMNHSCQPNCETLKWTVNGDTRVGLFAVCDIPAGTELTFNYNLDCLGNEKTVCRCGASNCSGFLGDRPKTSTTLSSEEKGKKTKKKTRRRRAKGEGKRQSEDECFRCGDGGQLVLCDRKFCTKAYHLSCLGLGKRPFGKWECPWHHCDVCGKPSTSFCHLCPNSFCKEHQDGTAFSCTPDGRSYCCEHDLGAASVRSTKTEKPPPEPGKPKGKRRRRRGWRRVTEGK

inhibition, inactive:
CC(C)CC#Cc1cnc2c(c1)C(=O)N([C@@H](C)CO)C[C@@H](C)[C@@H](CN(C)C(=O)c1cccnc1)O2 -0.174%
C[C@H](CO)N1C[C@H](C)[C@H](CN(C)CC2CCCC2)Oc2ncc(Br)cc2C1=O 0.26%
CNC[C@H]1Oc2cc(-c3ccc(C(=O)N(C)C)cc3)ccc2S(=O)(=O)N([C@@H](C)CO)C[C@@H]1C 2.38%
C/C=C/c1cnc2c(c1)C(=O)N([C@@H](C)CO)C[C@@H](C)[C@H](CN(C)C(=O)c1cnccn1)O2 0.45%
C[C@H](CO)N1C[C@H](C)[C@H](CN(C)Cc2cccnc2)Oc2ncc(C3=CCCC3)cc2C1=O 1.28%
C/C=C/c1ccc2c(c1)O[C@@H](CN(C)C(=O)Cc1ccccc1)[C@H](C)CN([C@@H](C)CO)S2(=O)=O 5.94%
C[C@@H]1CN([C@H](C)CO)S(=O)(=O)c2ccc(-c3ccncc3)cc2O[C@H]1CN(C)S(=O)(=O)c1ccccc1F -2.69%
COCC#Cc1cnc2c(c1)C(=O)N([C@H](C)CO)C[C@H](C)[C@H](CN(C)C(=O)Cc1cccnc1)O2 -0.822%
C[C@H](CO)N1C[C@H](C)[C@@H](CN(C)S(=O)(=O)c2ccc(Cl)cc2)Oc2ccc(NS(C)(=O)=O)cc2CC1=O 1.76%
CC(=O)N(C)C[C@@H]1Oc2ncc(-c3ccccc3F)cc2C(=O)N([C@H](C)CO)C[C@@H]1C -4.17%
Cc1cc(C)c(/C=C2\C(=O)Nc3ccccc32)[nH]1 -2.13%
COc1ccc(CN(C)C[C@H]2OCCCC[C@H](C)Oc3ccc(NS(=O)(=O)c4ccc(C)cc4)cc3C(=O)N([C@@H](C)CO)C[C@H]2C)cc1 2.76%
O=C(C[C@H]1C[C@H]2c3cc(NC(=O)Nc4ccc(F)cc4)ccc3O[C@H]2[C@H](CO)O1)NCC1CC1 5.06%
Cc1ccc(-c2cnc3c(c2)C(=O)N([C@H](C)CO)C[C@H](C)[C@@H](CN(C)S(C)(=O)=O)O3)cc1 4.66%
C[C@H](NC(=O)C[C@@H]1CC[C@H](NC(=O)CN2CCOCC2)[C@H](CO)O1)c1ccccc1 -3.53%
C[C@H]1CN([C@@H](C)CO)S(=O)(=O)c2ccc(Br)cc2O[C@H]1CN(C)C(=O)C1CC1 6.22%
CC(/C=C/C(=O)NO)=C\c1ccccc1OCc1ccc(COc2ccc3ccncc3c2)cc1 -5.12%
COc1cccc(S(=O)(=O)N(C)C[C@@H]2Oc3ncc(-c4cccc(C(=O)N(C)C)c4)cc3C(=O)N([C@H](C)CO)C[C@@H]2C)c1 5.93%
C[C@@H]1CN([C@@H](C)CO)S(=O)(=O)c2ccc(C#Cc3ccccc3F)cc2O[C@H]1CN(C)C(=O)c1ccc2c(c1)OCO2 -0.635%
C[C@H]1CN([C@@H](C)CO)S(=O)(=O)c2ccc(C3=CCCC3)cc2O[C@H]1CN(C)C(=O)Cc1ccncc1 -1.21%
CCC(=O)N(C)C[C@@H]1Oc2ncc(C#CCc3ccccc3)cc2C(=O)N([C@H](C)CO)C[C@H]1C -13.4%
CC(C)NC(=O)N(C)C[C@@H]1Oc2ncc(C#Cc3ccncc3)cc2C(=O)N([C@@H](C)CO)C[C@@H]1C 4.8%
C/C=C/c1ccc2c(c1)O[C@H](CN(C)C(=O)Nc1ccccc1)[C@H](C)CN([C@@H](C)CO)S2(=O)=O -4.94%
COc1ccc(NC(=O)N(C)C[C@@H]2Oc3ccc(NC(=O)Cc4cn(C)c5ccccc45)cc3CC(=O)N([C@@H](C)CO)C[C@H]2C)cc1 -6.14%
Cc1ccc(S(=O)(=O)Nc2ccc3c(c2)C(=O)N([C@H](C)CO)C[C@@H](C)[C@@H](CN(C)C)OCCCC[C@@H](C)O3)cc1 -3.71%
CCC(=O)N(C)C[C@@H]1Oc2cc(-c3ccccc3OC)ccc2S(=O)(=O)N([C@H](C)CO)C[C@H]1C -2.36%
O=C(C[C@@H]1C[C@@H]2c3cc(NC(=O)c4ccc5c(c4)OCO5)ccc3O[C@@H]2[C@@H](CO)O1)NCC1CC1 0.538%
CCCNC(=O)N(C)C[C@H]1Oc2ncc(C#CC(C)C)cc2C(=O)N([C@@H](C)CO)C[C@@H]1C -3.03%
C/C=C/c1ccc2c(c1)O[C@@H](CN(C)C(=O)C1CCOCC1)[C@H](C)CN([C@H](C)CO)S2(=O)=O 12.8%
CN(C)CC(=O)Nc1ccc2c(c1)[C@H]1C[C@@H](CC(=O)NCc3ccc(-c4ccccc4)cc3)O[C@H](CO)[C@H]1O2 3.66%
COc1ccc(NC(=O)Nc2ccc3c(c2)[C@H]2C[C@H](CC(=O)NC4CCCC4)O[C@H](CO)[C@H]2O3)cc1 -1.24%
Cc1noc(C)c1S(=O)(=O)Nc1ccc2c(c1)C(=O)N([C@H](C)CO)C[C@@H](C)[C@@H](CN(C)S(=O)(=O)c1ccc(Cl)cc1)O2 -1.25%
CNC[C@@H]1OCCCC[C@H](C)Oc2ccc(NS(=O)(=O)c3ccc(F)cc3)cc2C(=O)N([C@@H](C)CO)C[C@@H]1C -5.42%
O=C(C[C@H]1C[C@@H]2c3cc(NC(=O)c4cccnc4)ccc3O[C@@H]2[C@@H](CO)O1)NCc1ccccc1F -0.738%
CC(=O)N(C)C[C@H]1Oc2cc(C#Cc3ccccc3F)ccc2S(=O)(=O)N([C@@H](C)CO)C[C@H]1C -2.4%
C[C@@H]1CN([C@@H](C)CO)C(=O)c2cc(C#Cc3ccncc3)cnc2O[C@@H]1CN(C)C(=O)CN(C)C 3.43%
COc1cccc(-c2cnc3c(c2)C(=O)N([C@@H](C)CO)C[C@@H](C)[C@H](CN(C)C(=O)CN(C)C)O3)c1 8.01%
